Results on 13 molecules are retold here after PubChem BioAssay (NCATS).

Unmarked numbers belong to inactive results. Results filed as inconclusive are left out. A call without a number means that no potency is given here. Calls of active or inactive are those of the source. The call rests on the fitted dose curve; in most records, active means well fitted curve in the direction sought with a large enough effect; inconclusive means small, poorly fitted or top-dose-only effect, or another doubt; inactive means no such curve, though single readings can be large; an effect the other way counts as inactive or inconclusive.

For the first assay, the target named is Cytochrome P450 3A4 (Homo sapiens) (UniProt P08684). In words: qHTS Assay for Inhibitors and Substrates of Cytochrome P450 3A4 (AID 884). Further: nearly all actives have a fitted effect of over 50% in size. Further: potency means the concentration at half of the fitted maximal effect. The conditions noted are these: recombinant CYP3A4, Luciferin-PPXE luminescence; series mostly up to 57.1 µM. The essentials: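 20 nM human CYP3A4 with 25 uM Luciferin-PPXE (at KM) in 200 mM KPO4, preincubated 10 min with compound; NADPH regeneration started a 60 min RT reaction. Luciferin detected by luminescence, normalized to 57 uM ketoconazole as full inhibition.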
Cytochrome P450 3A4 (Homo sapiens), sequence (P08684 whole entry, looked up): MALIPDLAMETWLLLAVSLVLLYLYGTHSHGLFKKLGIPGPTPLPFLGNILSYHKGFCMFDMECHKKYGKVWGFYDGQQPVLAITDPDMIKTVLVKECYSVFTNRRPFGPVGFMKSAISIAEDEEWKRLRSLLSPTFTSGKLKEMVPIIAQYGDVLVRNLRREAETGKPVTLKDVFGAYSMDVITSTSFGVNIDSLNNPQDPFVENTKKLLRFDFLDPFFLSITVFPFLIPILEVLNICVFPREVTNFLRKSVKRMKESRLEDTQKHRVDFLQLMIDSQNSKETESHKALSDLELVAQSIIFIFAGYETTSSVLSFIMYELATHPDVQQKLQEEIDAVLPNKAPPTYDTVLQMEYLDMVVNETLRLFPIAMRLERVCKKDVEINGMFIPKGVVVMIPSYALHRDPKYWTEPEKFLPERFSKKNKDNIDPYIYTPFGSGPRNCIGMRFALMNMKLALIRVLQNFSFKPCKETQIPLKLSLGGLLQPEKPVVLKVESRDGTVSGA
Background: In qHTS, concentration-response curves come from the screen itself.
For the molecule `O=Cc1ccsc1B(O)O`, the Potency result was “inactive”.
For `CCC1=C2CC[C@H]3C(=O)N(C)C(=O)[C@H]3[C@H]2[C@@]2(C)C(=NCC(=O)OC)OC(=O)N2C1=O`, the Potency result is “inactive”.
For the molecule `Cn1c(N)c(C(=O)COC(=O)c2cc(C(F)(F)F)nc3c(C(F)(F)F)cccc23)c(=O)n(C)c1=O`, the Potency result was “inactive”.
On the same count and under the same terms, as for `C=CC[C@@H]1C=C[C@@H](O/N=C(/C)CCC(=O)OC[C@@H]2O[C@H](C#Cc3ccccc3)C=C[C@@H]2Oc2ccc(C)cc2)[C@@H](CO)O1`, the figure is 5.01 µM (active).

For the next assay the target is unchanged. Description: qHTS Assay for Activators of Cytochrome P450 3A4 (AID 885). Further: nearly all actives have a fitted effect of over 65% in size. The conditions noted are these: recombinant CYP3A4, Luciferin-PPXE luminescence, 60 min; series mostly up to 57.1 µM. A digest of the protocol: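 Quantitative HTS format: compounds preincubated with 20nM human CYP3A4 and Luciferin-PPXE substrate at KM, reaction started by NADPH regeneration, stopped after 60 min, luciferase luminescence read 20 min later.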
On to `CC(C)=CCc1c(O)cc2occ(-c3ccc4c(c3)OCO4)c(=O)c2c1O`, for which the Potency entry is “inactive”.
On to `COC(=O)C/C=C\[C@@H](C)[C@@H](/C=N\OC[C@@H](O)[C@H]1O[C@H]2OC(C)(C)O[C@H]2[C@@H]1O)NS(=O)(=O)c1ccc(C)cc1`, for which the activity change, positive = activation was -61% [at 11.4 µM].
As for `CCC1=C(OC(=O)N(CC)CC)N2C(=O)OC(=NCc3ccccc3)[C@]2(C)[C@H]2C1=CC[C@H]1C(=O)NC(=O)[C@H]12`, the Potency entry is “inactive”.
As for `COc1cccc([C@H]2Oc3ccc(OC)cc3/C(=N\OC[C@@H](O)[C@@H]3O[C@@H]4OC(C)(C)O[C@@H]4[C@H]3O)[C@@H]2O)c1`, the activity change, positive = activation was -69.8% [at 11.4 µM].
Consider `CCC1=C(OC(=O)N(CC)CC)N2C(=O)OC(=NCC(=O)OC)[C@]2(C)[C@H]2C1=CC[C@H]1C(=O)NC(=O)[C@H]12`, for which the Potency entry was “inactive”.
For `COc1c(O)c(O)cc2c1oc1c3ccccc3oc(=O)c21`, the Potency result is “inactive”.
On the same count and under the same terms, as for `c1ccc(C2[C@H]3CN(Cc4cccnc4)[C@H](c4ccccc4)C34CC2(c2cccnc2)C4)cc1` (some centres undefined), the entry is “inactive”.
On the same count and under the same terms, to `CCC1=C(OC(=O)N(CC)CC)N2C(=O)OC(=NCc3ccccc3)[C@]2(C)[C@H]2C1=CC[C@H]1C(=O)N(CC)C(=O)[C@H]12` belongs “inactive”.
The same measure, in the same setting: to `CCC1=C(OC(=O)N(CC)CC)N2C(=O)OC(=NCCOC)[C@]2(Cc2ccccc2)[C@H]2C1=CC[C@H]1C(=O)N(CC(=O)OC)C(=O)[C@H]12` belongs “inactive”.
For the molecule `C=CC[C@@H]1C=C[C@@H](O/N=C(/C)CCC(=O)OC[C@@H]2O[C@H](C#Cc3ccccc3)C=C[C@@H]2Oc2ccc(C)cc2)[C@@H](CO)O1`, the activity change, positive = activation is -97.7% [at 11.4 µM].
